# Reference: PubChem BioAssay (Tox21)
# Records with an inconclusive call do not appear. The source made the active and inactive calls. Calls come from the whole dose curve; as a rule, active = well fitted cell-killing curve with a large enough effect in the repeat runs; inconclusive = weak or mixed curves, or effect the other way; inactive = no such curve, though single readings can be large or run the other way.
# Assay: qHTS assay for identifying genotoxic compounds that show differential cytotoxicity against isogenic chicken DT40 cell lines with known DNA damage response pathways - Rev3 mutant cell line (AID 743014); note: nearly all actives have a fitted effect of over 55% in size
# Details: chicken DT40 Rev3-/- viability, CellTiter-Glo, 40 h; series mostly up to 68.4 µM; activity, negative = cytotoxicity: at the top concentration
# Description: National Center for Advancing Translational Sciences [NCATS]
# NIH Chemical Genomics Center [NCGC]
# U.S. Environmental Protection Agency [EPA]
# National Institutes of Environmental Health Sciences [NIEHS]
# National Toxicology Program [NTP]
# U.S. Food and Drug Administration [FDA]
# DNA repair pathways play a critical role in cellular homeostasis by repairing DNA damage induced by endogenous processes and xenobiotics. Isogenic chicken DT40 cell lines deficient in different DNA repair pathways can be used to identify genotoxic compounds and aid in characterizing the nature of the DNA damage induced. Two DNA repair-deficient cell lines with disrupted genes, Rad54/Ku70 or Rev3, were used to screen the Tox21 10K compound library. Possible genotoxicity was based on the presence of a significant increase in cytotoxicity in one or more of the DNA repair-deficient cell lines compared to that observed in the parental DNA repair-proficient cell line. CellTiter Glo viability assay (Promega, Madison, WI) was used to measure cell viability in these cells after compound treatment. This assay includes the data from the Rev3 mutant cell line.
# Tox21 Assay Protocol Summary:
# 300 DT40 mutant cells in 5 uL/well were dispensed into white, solid-bottom 1536-well plates using a Multidrop Combi (ThermoFisher Scientific, Waltham, MA) dispenser. After the assay plates were incubated at 37 C/5% CO2 for approximately 0.5 hour, 23 nL of compounds dissolved in DMSO, positive controls or DMSO only was transferred into the assay plate by a pintool work station (Kalypsys, San Diego, CA). The assay plates were incubated at 37 C/5% CO2 for 40 hours. After 5 uL per well of CellTiter-Glo reagent was added into each well of the assay plates, the plates were incubated for 30 min at room temperature and the luminescence intensity of the plates was measured using a ViewLux (PerkinElmer, Shelton, CT) plate reader.
# % is set by controls: 0 for no effect and ±100 for the full control effect; potency is the fitted concentration of half-maximal effect.
Structure (SMILES),"activity, negative = cytotoxicity",Potency
O=C/C=C/c1ccco1,0.614% (inactive),–
CCOc1cc(OP(=S)(OC)OC)nc(CC)n1,13.4% (inactive),–
C[C@H](CN1CCOCC1)C(C(=O)N1CCCC1)(c1ccccc1)c1ccccc1,–,37.3 µM (active)
O=C(Cl)CCl,0.207% [at 95 µM] (inactive),–
CCCCCCCC(=O)Cl,1.64% [at 95 µM] (inactive),–
Clc1ccc(C(Cl)(Cl)Cl)cn1,–,61.1 µM (active)
CCSC(=O)Cl,-1.31% [at 95 µM] (inactive),–
C#CC(C)(C)O,-0.529% [at 95 µM] (inactive),–
C/C(=N\NC(=O)Nc1cc(F)cc(F)c1)c1ncccc1C(=O)O,9.01% (inactive),–
O=C(O)CBr,-13.1% (inactive),–
CN(C)C1CCCCC1,2.72% (inactive),–
O=C1CC(=O)NC(=O)N1,12.9% (inactive),–
CC1N=C(N)OC1c1ccccc1 (stereo not given),5.77% (inactive),–
CCNc1nc(Cl)nc(NC(C)(C)C)n1,-23.4% (inactive),–
Clc1nc(Cl)nc(Nc2ccccc2Cl)n1,-8.56% (inactive),–
CCCC[N+](=O)[O-],1.16% (inactive),–
O=C(Cl)C(Cl)(Cl)Cl,2.61% [at 95 µM] (inactive),–
CC(C)[N+](C)(CCC(C(N)=O)(c1ccccc1)c1ccccc1)C(C)C,8.98% [at 31.4 µM] (inactive),–
NCC1(CC(=O)O)CCCCC1,5.75% [at 31.4 µM] (inactive),–
C=C(Cl)CCl,5.47% (inactive),–

Structure (SMILES),"activity, negative = cytotoxicity",Potency
CC(C)(C)C(=O)Cl,-7.2% [at 95 µM] (inactive),–
CCC1(c2ccccc2)CCC(=O)NC1=O (stereo not given),0.338% (inactive),–
CC#Cc1cc(C)nc(Nc2ccccc2)n1,–,61.1 µM (active)
CN(CCO)CCO,-3.31% [at 95 µM] (inactive),–
CC(Cl)(Cl)Cl,7.06% (inactive),–
ClCC1CO1 (stereo not given),–,inactive
O=C(O)c1c(Cl)ccc2cc(Cl)cnc12,3.79% (inactive),–
CCC1(c2cccc(O)c2)CCCCN(C)C1 (stereo not given),1.02% [at 31.4 µM] (inactive),–
Cn1c(CCCC(=O)O)nc2cc(N(CCCl)CCCl)ccc21,–,3.35 µM (active)
COc1cc(CC(C)N)cc(OC)c1OC (stereo not given),-8.83% [at 95 µM] (inactive),–
N=C(N)[Se],–,2.44 µM (active)
NNCc1ccccc1,6.34% [at 95 µM] (inactive),–
ClC1=C(Cl)C2(Cl)C(CBr)CC1(Cl)C2(Cl)Cl (stereo not given),–,27.3 µM (active)
CCOC(=O)CCl,0.498% (inactive),–
CCCC(C)(COC(N)=O)COC(N)=O,–,inactive
COc1ccccc1OC,-19.8% (inactive),–
COc1ccc2c(C(=O)c3ccc(Cl)cc3)c(C)n(CC(=O)O)c2c1,5.75% (inactive),–
COc1cccc([C@@]2(O)CCCC[C@@H]2CN(C)C)c1,14.6% (inactive),–
CCCCOC(C)=O,1.79% [at 95 µM] (inactive),–
CCN[C@@H](C)Cc1cccc(C(F)(F)F)c1,–,16.9 µM (active)
